Results with a measured potency or affinity are listed apart. Results filed as inconclusive are left out. Unmarked numbers belong to inactive results. The rule behind the calls is not given here.

The assay in a line: toxicity to human HepG2 hepatoma cells – cell-based, plate reader, dry powder samples, cytotoxicity control, dose response (AID 1159569). The settings on record: HepG2 cytotoxicity counterscreen; series mostly up to 50 µM; activity change, negative = cytotoxicity: at the top concentration. (A counterscreen serves to expose hits that act by an unwanted route or on another target.)
Consider `C/C=C/c1ccccc1[C@H]1[C@@H](C#N)N(C(=O)NC2CCCC2)[C@H]1CO`, for which the “activity change, negative = cytotoxicity” value is -49.4%.
The value for `CO[C@@H]1CN(C)C(=O)c2ccc(NC(=O)Nc3ccccc3F)cc2OC[C@@H](C)N(CCC(F)(F)F)C[C@H]1C` was -11.2% [at 56 µM]; that for `COc1ccc(NC(=O)N(C)C[C@H]2Oc3c(NC(=O)Nc4ccccc4)cccc3C(=O)N([C@@H](C)CO)C[C@H]2C)cc1` was -9.45%; that for `C[C@@H]1CN([C@@H](C)CO)C(=O)c2cccc(NC(=O)C3CC3)c2O[C@@H]1CN(C)C(=O)Nc1ccc(C(F)(F)F)cc1` was -8.27%.
The value for `C[C@H]1CN([C@@H](C)CO)C(=O)c2cc(NC(=O)Nc3ccc(C(F)(F)F)cc3)ccc2O[C@@H]1CN(C)C(=O)Nc1cccc2ccccc12` was 2.11%; that for `CC(C)(C)[S@@](=O)N1Cc2cc(C(=O)N[C@@H]3CCN(Cc4ccccc4)C3)nc(-c3cccc(-c4cccnc4)c3)c2[C@H]1CCO` was -19.4%; that for `C[C@H]1CN([C@@H](C)CO)C(=O)c2c(c3ccccc3n2C)-c2ccccc2CO[C@@H]1CN(C)C(=O)Nc1ccc(-c2ccccc2)cc1` was -18.3%.
Consider `C/C=C/c1ccc2c(c1)[C@H]1[C@H](CCN1S(=O)(=O)c1ccccc1C)[C@@H](CO)N2`, for which the “activity change, negative = cytotoxicity” value was -13.2%.
`C[C@H](CO)N1C[C@H](C)[C@H](CN(C)CC2CC2)Oc2ccc(NC(=O)Nc3ccccc3)cc2CC1=O`: the “activity change, negative = cytotoxicity” value was -18.3%.
Regarding `OC[C@H]1CC[C@@H]2O[C@H](CCc3ccc(C#CCc4ccccc4)cc3)[C@H](n3cc(-c4ccccc4)nn3)C[C@@H]2O1`, the “activity change, negative = cytotoxicity” value was -31.8%.
Then `CCCC(=O)Nc1ccc2c(c1)OC[C@@H](C)N(Cc1ccccc1F)C[C@@H](C)[C@H](OC)CN(C)C2=O`, with -6.21%; and `COc1ccccc1NC(=O)Nc1ccc2c(c1)OC[C@@H](C)N(Cc1ccccc1Cl)C[C@@H](C)[C@H](OC)CN(C)C2=O`, with -18.2%; and `CCCc1cn(CC[C@@H]2CC[C@H](NS(=O)(=O)c3ccc(-c4ccccc4)cc3)[C@H](CO)O2)nn1`, with -45.1%.
Then `COc1ccc2c3c([nH]c2c1)[C@H](CO)N(C(=O)C1CCOCC1)CC31CCN(Cc2nccs2)CC1`, with -3.5%; and `COc1ccc(-c2ccccc2[C@H]2[C@@H](C#N)N(C(=O)NC(C)C)[C@H]2CO)cc1`, with -17.9%.
For `C[C@@H]1CN([C@@H](C)CO)C(=O)c2cccc(NC(=O)c3cnccn3)c2O[C@@H]1CN(C)Cc1ccc(-c2ccccc2)cc1`, the “activity change, negative = cytotoxicity” value was -23.5%.
As to `C[C@@H]1CN([C@@H](C)CO)C(=O)c2cccc(NC(=O)Nc3ccc4c(c3)OCO4)c2O[C@@H]1CN(C)C(=O)Nc1ccc2c(c1)OCO2`, the “activity change, negative = cytotoxicity” value was -9.01%.
Regarding `O=C(c1ccncc1)N1CC(=O)N2[C@H](C1)[C@@H](c1ccc(-c3cccnc3)cc1)[C@@H]2CO`, the “activity change, negative = cytotoxicity” value is -13.9%.
As to `COc1ccc(-c2ccc([C@H]3[C@H](C#N)N(C(=O)c4cccc(F)c4)[C@H]3CO)cc2)cc1`, the “activity change, negative = cytotoxicity” value was -21.9%.
Then `COc1ccc(S(=O)(=O)Nc2ccc3c(c2)CC(=O)N([C@@H](C)CO)C[C@H](C)[C@H](CN(C)S(=O)(=O)c2ccc(C)cc2)O3)cc1`, with -23.3%; and `COc1cccc(C#Cc2cnc3c(c2)C(=O)N([C@@H](C)CO)C[C@H](C)[C@@H](CN(C)C(=O)C2CCCCC2)O3)c1`, with -33.1%.
Then `C[C@H]1CN([C@@H](C)CO)C(=O)c2c(c3ccccc3n2C)-c2ccccc2CO[C@@H]1CN(C)C(=O)Nc1cccc(C(F)(F)F)c1`, with -53.7%; and `C/C=C/c1ccc2c(c1)[C@H]1[C@H](CCN1C(=O)c1ccc(F)cc1)[C@H](CO)N2`, with -28.2%; and `CN1c2ccc(C#Cc3cccnc3)cc2[C@H]2[C@H](CCN2S(=O)(=O)c2ccc(F)cc2)[C@H]1CO`, with -33.4% [at 46 µM].
The value for `C[C@H](CO)N1C[C@H](C)[C@H](CN(C)S(=O)(=O)c2ccc([N+](=O)[O-])cc2)OCc2ccccc2-c2c(n(C)c3ccccc23)C1=O` was -28.4%; that for `COc1ccc2c3c([nH]c2c1)[C@H](CO)N(C(=O)C1CCCCC1)CC31CCN(Cc2nccs2)CC1` was 0.429%.
For the compound `CCCNC(=O)c1cc2c(c(-c3cccc(-c4cc5ccccc5o4)c3)n1)[C@H](CCO)N(C(=O)NC(C)C)C2`, the “activity change, negative = cytotoxicity” value was -31.5%.
In the case of `COc1ccc(-c2ccccc2[C@H]2[C@@H](C#N)N(C(=O)C3CCCCC3)[C@H]2CO)cc1`, the “activity change, negative = cytotoxicity” value is -11.1%.
Turning to `COc1ccc(C#Cc2ccc3c(c2)O[C@@H](CN(C)C(=O)Nc2cccc(OC)c2)[C@H](C)CN([C@H](C)CO)S3(=O)=O)cc1`, the “activity change, negative = cytotoxicity” value is -30.5%.
Then `C[C@@H]1CN([C@H](C)CO)C(=O)c2cc(/C=C/c3ccccc3)cnc2O[C@H]1CN(C)C(=O)NC1CCCCC1`, with -14.9%.

The values are drawn from PubChem BioAssay AID1159569 (Broad Institute, 2015).
